Source: PubChem BioAssay (National Center for Advancing Translational Sciences (NCATS))
An excerpt weighted towards active compounds, which were near 7.5% of everything screened.
SMN2 splice enh – qHTS Assay for Enhancers of SMN2 Splice Variant Expression; 210,000 tested, 2.8% active; Potency, µM (top dose mostly 46.1 µM), for the others: at the highest dose activity change, positive = activation, actives largely listed as activators; HEK293 SMN2-luciferase splicing reporter, luminescence, 30-36 h; further: % of control where 0% means no effect; nearly all actives have a fitted effect of over 55% in size
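HEK293 cells carry an SMN2 minigene-luciferase reporter in which exon 7 inclusion puts luciferase in frame. Cells were seeded at 2000 cells/well, attached for 10-12 hours, then exposed to compounds for 30-36 hours at 37C before ONE-Glo luminescence.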
NPC1 promoter act – qHTS Assay for NPC1 Promoter Activators; Potency, µM (top dose mostly 9.22 µM), inactives show at the top dose activation, actives largely listed as activators; AID 485313, 2010; Huh7 NPC1 promoter luciferase reporter, 24 h; 320,000 tested, 2.4% active; further: % of control where 0% means no effect; nearly all actives have a fitted effect of over 60% in size
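Quantitative HTS used a cell-based reporter: Huh7 cells stably bearing the NPC1 promoter upstream of luciferase were treated with compounds for 24 h, and promoter activation was read as luminescence.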
FLuc counter – qHTS profiling assay for firefly luciferase inhibitor/activator using purifed enzyme and Km concentrations of substrates (counterscreen for miR-21 project); Luciferin 4-monooxygenase (Photinus pyralis), P08659; purified FLuc, Km substrates, luminescence inhibition; Potency, µM (highest dose often 57.5 µM), without a hit: at the highest dose activity change, negative = inhibition, usual class: inhibitors; 360,000 tested, 6.9% active; AID 588342, 2011;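 further: plate controls were vehicle for no effect and reference inhibitor for full effect; nearly all actives have a fitted effect of over 55% in size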
Target sequence (P08659 whole entry, looked up): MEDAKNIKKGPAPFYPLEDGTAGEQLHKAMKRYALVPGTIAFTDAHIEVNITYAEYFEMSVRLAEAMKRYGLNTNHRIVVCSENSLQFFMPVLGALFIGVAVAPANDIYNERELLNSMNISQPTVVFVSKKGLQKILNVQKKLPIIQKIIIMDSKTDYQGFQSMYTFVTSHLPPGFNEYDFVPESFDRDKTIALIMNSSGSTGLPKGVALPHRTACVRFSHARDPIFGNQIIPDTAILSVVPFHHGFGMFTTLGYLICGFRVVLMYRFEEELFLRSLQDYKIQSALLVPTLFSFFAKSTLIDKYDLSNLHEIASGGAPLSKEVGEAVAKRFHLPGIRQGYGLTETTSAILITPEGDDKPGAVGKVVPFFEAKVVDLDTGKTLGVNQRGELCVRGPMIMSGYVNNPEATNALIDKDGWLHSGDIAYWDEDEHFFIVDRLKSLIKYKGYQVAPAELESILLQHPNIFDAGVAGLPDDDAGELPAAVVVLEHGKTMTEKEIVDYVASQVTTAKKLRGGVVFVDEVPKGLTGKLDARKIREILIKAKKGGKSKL
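Biochemical qHTS of compounds, final roughly 60 µM downward over six points, against 10 nM purified firefly luciferase using Km concentrations of substrates (10 uM D-luciferin, 10 uM ATP) in Tris acetate pH 7.5 buffer; luminescence output.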
Rab9 promoter act – qHTS Assay for Rab9 Promoter Activators; Huh7 Rab9 promoter-luciferase reporter, luminescence, 24 h; Potency, µM (titrated, usually from 9.22 µM), for the others: top-dose activation, negative = inhibition, most hits filed as activators; 320,000 tested, 2.8% active; AID 485297, 2010; further: % of control where 0% means no effect; nearly all actives have a fitted effect of over 60% in size
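Cells were plated at 1500 per well in reduced-serum medium with 10% FBS and left 2 h. Compound in DMSO was then added for 24 h at 37 °C. Reporter signal was read by luminescence after 10 min with luciferase detection reagent.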
ELG1 genotoxic – qHTS screen for small molecules that induce genotoxicity in human embryonic kidney (HEK293T) cells expressing luciferase-tagged ELG1; HEK293T ELG1-luciferase reporter, luminescence, 16 h; Potency, µM (doses to about 46 µM), for inactives: at the highest dose activity change, positive = activation, most hits filed as activators; 330,000 tested, 1.3% active; AID 504466, 2011; further: % of control where 0% means no effect; nearly all actives have a fitted effect of over 60% in size
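Reporter readout depends on ELG1 protein level, which increases with genetic stress. After 16 hr compound exposure at 37 °C, luciferase activity was quantified using ONE-Glo.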
KinaseGlo FLuc – Counterscreen for Luciferase (Kinase-Glo TM) Inhibition. Kinase-Glo luciferase, ATP luminescence, 8 min. 200,000 tested, 0.28% active. Luciferin 4-monooxygenase (Photuris pensylvanica), Q27757. Potency, µM (series often up to 38.3 µM), for the others: at the top dose activity change, negative = inhibition, most hits filed as inhibitors; further: on the % scale 0 is the no-effect control and ±100 the full control effect; nearly all actives have a fitted effect of over 60% in size
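Inhibition of Kinase-Glo luciferase light generation was assessed at 10 uM ATP in pH 7.2 imidazole buffer, with luminescence measured after eight minutes at ambient temperature.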
An asterisk follows results filed as active; ? = inconclusive; nt = no result shown; [ ] = remark or other dose. The call rests on the fitted dose curve; in most records, active means well fitted curve in the direction sought with a large enough effect; inconclusive means small, poorly fitted or top-dose-only effect, or another doubt; inactive means no such curve, though single readings can be large; an effect the other way counts as inactive or inconclusive. Potency means the concentration at half of the fitted maximal effect.

SMILES	SMN2 splice enh	NPC1 promoter act	FLuc counter	Rab9 promoter act	ELG1 genotoxic	KinaseGlo FLuc
CC(=O)c1ccc(OCc2cc(C(=O)N(C)Cc3cc(C)no3)no2)cc1	nt	16%	?	23%	12%	nt
C(#Cc1ccccc1)Cn1nnc2ccccc21	22%	?	17µM*	?	?	-4%
COC(=O)c1nc(-c2ccc(C)cc2)oc1N(C)C	1%	11%	19µM*	10%	12%	-12%
O=C(/C=C\Nc1ccccc1Br)c1ccc2c(c1)OCO2	3.2µM*	?	0.085µM*	0.45µM*	?	10µM*
C/C(CC(=O)N1CCCC1)=N\NC(=O)c1cc2ccccc2cc1O	nt	14%	15µM*	1%	-9%	nt
O=C(CNc1ccccc1OC(F)F)N1CCc2ccccc21	14µM*	3.2µM*	?	3.2µM*	?	-10%
Cc1ccc2[nH]c3c(c2c1)CC/C(=C/c1ccccc1)C3=O	?	28%	4.8µM*	?	?	-4%
CC(=O)c1ccc(N2CCN(C(=O)CCC(=O)Nc3ccc4nc(N5CCCCC5)cc(C)c4c3)CC2)cc1	0%	nt	?	nt	nt	nt
CCN(CC(=O)Nc1ccc2c(c1)OCCO2)C(=O)/C=C/c1ccc(F)cc1	23%	0%	17µM*	27%	?	1%
COc1ccccc1NC(=O)c1cc2ccccc2o/c1=N\O	-8%	29%	?	4µM*	16%	-3%
CCC(/C=C1\Sc2ccc(OC)cc2N1CC)=C\c1sc2ccc(OC)cc2[n+]1CCCS(=O)(=O)[O-]	nt	-9%	?	-9%	-8%	10µM*
Cc1ccc(-c2cc3nc(-c4ccc(Br)cc4)cc(N)n3n2)cc1	-12%	-1%	-19%	-2%	0%	3%
Cn1c(CCNC(=O)c2ccco2)nc2cc(NC(=O)c3ccccc3)ccc21	nt	?	17µM*	?	15%	nt
CCOc1ncccc1C(=O)OCC(=O)c1cc(C)n(Cc2ccco2)c1C	13%	0.35µM*	0.85µM*	0.5µM*	6.5µM*	-15%
CC1CCCCN1C(=O)c1cc2ccccc2cc1O (stereo unspecified)	nt	-5%	2%	-1%	-2%	nt
O=[N+]([O-])c1ccccc1S(=O)(=O)N1CCN(S(=O)(=O)c2ccc3c(c2)OCCO3)CC1	nt	nt	nt	nt	-2%	nt
Cc1ccccc1-c1nc(-c2ccc(NC(=O)c3ccc4c(c3)OCO4)cc2)no1	-14%	21%	?	1%	?	-19%
S=C(NCC1CCCCC1)Nc1ccc(Oc2ccccc2)cc1	-42%	0%	1%	-5%	-2%	2%
CCCCNC(=O)C1CCN(S(=O)(=O)c2c(C)noc2/C=C\c2ccc(OC)cc2)CC1	0%	-2%	1%	-2%	10%	-1%
O=C(O)c1ccc(-c2nc3ccccc3s2)o1	nt	?	6µM*	?	12%	nt
COc1ccccc1C(=O)NNC(=O)c1cccc(O)c1	nt	?	12µM*	?	?	nt
CC(C)(C)c1ccc(-c2nnc3sc(-c4ccccn4)nn23)cc1	-14%	28%	9.5µM*	?	?	0%
CCC(=O)Nc1ccc(C(=O)Nc2cccc(C)n2)cc1	nt	3.5µM*	17µM*	2.5µM*	?	-16%
CCOC(=O)c1ccc(NC(=O)c2nn(C)c3c2COc2ccccc2-3)cc1	nt	nt	-1%	nt	nt	nt
CCCOC(=O)C(C)n1nnc2sc(-c3ccccc3)cc2c1=O (stereo unspecified)	-7%	nt	?	nt	nt	nt
SMILES	SMN2 splice enh	NPC1 promoter act	FLuc counter	Rab9 promoter act	ELG1 genotoxic	KinaseGlo FLuc
O=[N+]([O-])c1cccc(N/N=C/c2cc([N+](=O)[O-])ccc2O)c1	20%	?	?	30%	?	6%
Cc1ccc(-c2nc3cccnc3s2)cc1NS(=O)(=O)c1ccc2c(c1)CCCC2	20%	-4%	-18%	-1%	1%	1%
CCOc1cc(C2NN=C(c3ccccc3)S2)ccc1OCc1ccc(F)cc1 (stereo unspecified)	13µM*	?	6µM*	3.2µM*	8.2µM*	-7%
COc1ccc(-c2cc(C(=O)N3CCN(C(c4ccccc4)c4ccccc4)CC3)no2)cc1OC	-4%	-8%	7%	3%	-6%	-7%
COc1ccc(C(=O)O)cc1S(=O)(=O)Nc1ccccc1Cc1ccccc1	nt	-7%	-2%	-1%	0%	nt
COc1ccc(CN(C(=O)c2ccc(C)cc2)C2CCS(=O)(=O)C2)cc1 (stereo unspecified)	nt	-5%	3%	-7%	5%	nt
O=C(CS(=O)(=O)c1ccccc1)N1CCc2ccccc21	14µM*	4µM*	15µM*	2.5µM*	?	-10%
O=C(NC(=S)Nc1ccc(Br)cn1)c1cncc(Br)c1	12%	6%	-5%	-3%	2%	6%
O=C(Cn1ccc(C(F)(F)F)n1)N/N=C/c1ccc2c(c1)OCO2	nt	23%	19µM*	6%	?	nt
Cc1ccc(/C=C/C(=O)Nc2ncc(C)s2)o1	3.2µM*	3.5µM*	1.9µM*	2.8µM*	?	-1%
CCc1nnc(NS(=O)(=O)c2ccc(N/C=C\C(=O)c3ccc4ccccc4c3)cc2)s1	-5%	1%	?	-8%	6%	0%
COc1ccc2nc(NC(=O)CCn3cccc3)sc2c1	-10%	?	-7%	-8%	0%	-9%
COc1cc(/C=N/Nc2ccc(Cl)nn2)cc(OC)c1O	nt	0%	13µM*	7%	4%	nt
COc1ccc(/C=C2/C(=O)N(c3cccc(F)c3)N=C2C)c(OC)c1	nt	2%	?	0%	-6%	nt
Cn1c(=O)n(C)c2cc3[nH]cnc3cc21	nt	-4%	0%	12%	6%	nt
